{
  "source": "the supplement of paper PMC4022240",
  "test_in_all_cases": "peptide microarray binding signal (635 nm), min-max normalized on array (fraction of array maximum); higher = stronger binding",
  "conditions_in_all_cases": "peptide region: H3 30-42",
  "key": {"[1]": {"target": "T1, HaloTag-ATRX ADD domain (163-292)", "T1 chain": "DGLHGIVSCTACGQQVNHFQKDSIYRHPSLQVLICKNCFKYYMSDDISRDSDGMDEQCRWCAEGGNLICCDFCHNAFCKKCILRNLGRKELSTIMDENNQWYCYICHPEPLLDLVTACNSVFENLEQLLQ", "in_short": "(§1)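 Binding signal is the mean intensity of triplicate spots, min-max scaled within each library. Histone 13-mer peptide–cellulose conjugates were spotted in triplicate on nitrocellulose with a Cy3 tracer and blocked overnight at 4°C. Probing lasted 1 h at 4°C, either with biotin-labelled HaloTag reader fusions (10 nM to 1 μM) and streptavidin-Alexa Fluor 647 or with rabbit histone antibodies (1:10,000 to 1:2,000) and anti-rabbit Alexa 647. An Axon GenePix 4000B read signal at 635 nm and misprints at 532 nm.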"}, "[2]": {"target": "HaloTag-ING2 PHD (mouse Ing2 200-280)", "in_short": "as §1"}, "[3]": {"target": "anti-H3K4me3 antibody ab8580", "in_short": "as §1"}, "[4]": {"target": "anti-H3K9me3 antibody ab8898", "in_short": "as §1"}, "[5]": {"conditions": "peptide modifications: H3K36me2 H3K37me1, binder concentration: 1:2,000 dilution"}, "[6]": {"conditions": "peptide modifications: H3K36me2 H3K37me1, binder concentration: 1:10,000 dilution"}, "[7]": {"conditions": "peptide modifications: H3K36me2 H3K37me2, binder concentration: 1:2,000 dilution"}, "[8]": {"conditions": "peptide modifications: H3K36me2 H3K37me2, binder concentration: 1:10,000 dilution"}, "[9]": {"conditions": "peptide modifications: H3K36me2 H3K37me3, binder concentration: 1:2,000 dilution"}, "[10]": {"conditions": "peptide modifications: H3K36me2 H3K37me3, binder concentration: 1:10,000 dilution"}, "[11]": {"conditions": "peptide modifications: H3K36me3, binder concentration: 1:2,000 dilution"}, "[12]": {"conditions": "peptide modifications: H3K36me3, binder concentration: 1:10,000 dilution"}, "[13]": {"conditions": "peptide modifications: H3K36me3 H3K37ac, binder concentration: 1:2,000 dilution"}, "[14]": {"conditions": "peptide modifications: H3K36me3 H3K37ac, binder concentration: 1:10,000 dilution"}},
  "note": "± gives the standard deviation.",
  "data": [
    {"binder": "PATGGVKKPHRYR", "note": "[H3 30-42 P A T G G V Kme2 Kme P H R Y R]", "values": [
      {"measurement": "peptide microarray binding signal", "setting": "[1]; peptide modifications: H3K36me2 H3K37me1, binder concentration: 50 nM", "result": "0.00476 ± 8.1e-05"},
      {"measurement": "peptide microarray binding signal", "setting": "[1]; peptide modifications: H3K36me2 H3K37me1, binder concentration: 500 nM", "result": "0.0141 ± 0.0045"},
      {"measurement": "peptide microarray binding signal", "setting": "[2]; peptide modifications: H3K36me2 H3K37me1, binder concentration: 10 nM", "result": "0.00913 ± 0.0015"},
      {"measurement": "peptide microarray binding signal", "setting": "[2]; peptide modifications: H3K36me2 H3K37me1, binder concentration: 100 nM", "result": "0.00376 ± 0.0011"},
      {"measurement": "peptide microarray binding signal", "setting": "[3]; [5]", "result": "0.000774 ± 0.00022"},
      {"measurement": "peptide microarray binding signal", "setting": "[3]; [6]", "result": "0.00622 ± 0.002"},
      {"measurement": "peptide microarray binding signal", "setting": "[4]; [5]", "result": "0.00214 ± 0.00062"},
      {"measurement": "peptide microarray binding signal", "setting": "[4]; [6]", "result": "0.00208 ± 0.00019"}
    ]},
    {"binder": "PATGGVKKPHRYR", "note": "[H3 30-42 P A T G G V Kme2 Kme2 P H R Y R]", "values": [
      {"measurement": "peptide microarray binding signal", "setting": "[1]; peptide modifications: H3K36me2 H3K37me2, binder concentration: 50 nM", "result": "0.00185 ± 1.5e-05"},
      {"measurement": "peptide microarray binding signal", "setting": "[1]; peptide modifications: H3K36me2 H3K37me2, binder concentration: 500 nM", "result": "0.00476 ± 0.00025"},
      {"measurement": "peptide microarray binding signal", "setting": "[2]; peptide modifications: H3K36me2 H3K37me2, binder concentration: 10 nM", "result": "0.00501 ± 0.00021"},
      {"measurement": "peptide microarray binding signal", "setting": "[2]; peptide modifications: H3K36me2 H3K37me2, binder concentration: 100 nM", "result": "0.00227 ± 0.00036"},
      {"measurement": "peptide microarray binding signal", "setting": "[3]; [7]", "result": "0.000396 ± 7e-06"},
      {"measurement": "peptide microarray binding signal", "setting": "[3]; [8]", "result": "0.000799 ± 5.8e-05"},
      {"measurement": "peptide microarray binding signal", "setting": "[4]; [7]", "result": "0.00267 ± 8.5e-05"},
      {"measurement": "peptide microarray binding signal", "setting": "[4]; [8]", "result": "0.00104 ± 2.8e-05"}
    ]},
    {"binder": "PATGGVKKPHRYR", "note": "[H3 30-42 P A T G G V Kme2 Kme3 P H R Y R]", "values": [
      {"measurement": "peptide microarray binding signal", "setting": "[1]; peptide modifications: H3K36me2 H3K37me3, binder concentration: 50 nM", "result": "0.00266 ± 7.1e-05"},
      {"measurement": "peptide microarray binding signal", "setting": "[1]; peptide modifications: H3K36me2 H3K37me3, binder concentration: 500 nM", "result": "0.00343 ± 0.00019"},
      {"measurement": "peptide microarray binding signal", "setting": "[2]; peptide modifications: H3K36me2 H3K37me3, binder concentration: 10 nM", "result": "0.00298 ± 6.6e-05"},
      {"measurement": "peptide microarray binding signal", "setting": "[2]; peptide modifications: H3K36me2 H3K37me3, binder concentration: 100 nM", "result": "0.00454 ± 0.00042"},
      {"measurement": "peptide microarray binding signal", "setting": "[3]; [9]", "result": "0.0016 ± 0.00015"},
      {"measurement": "peptide microarray binding signal", "setting": "[3]; [10]", "result": "0.00126 ± 3.7e-05"},
      {"measurement": "peptide microarray binding signal", "setting": "[4]; [9]", "result": "0.00429 ± 0.0012"},
      {"measurement": "peptide microarray binding signal", "setting": "[4]; [10]", "result": "0.00133 ± 4e-05"}
    ]},
    {"binder": "PATGGVKKPHRYR", "note": "[H3 30-42 P A T G G V Kme3 K P H R Y R]", "values": [
      {"measurement": "peptide microarray binding signal", "setting": "[1]; peptide modifications: H3K36me3, binder concentration: 50 nM", "result": "0.00574 ± 0.00018"},
      {"measurement": "peptide microarray binding signal", "setting": "[1]; peptide modifications: H3K36me3, binder concentration: 500 nM", "result": "0.007429 ± 7.1e-05"},
      {"measurement": "peptide microarray binding signal", "setting": "[2]; peptide modifications: H3K36me3, binder concentration: 10 nM", "result": "0.0195 ± 0.00025"},
      {"measurement": "peptide microarray binding signal", "setting": "[2]; peptide modifications: H3K36me3, binder concentration: 100 nM", "result": "0.02445 ± 0.00017"},
      {"measurement": "peptide microarray binding signal", "setting": "[3]; [11]", "result": "0.00383 ± 0.00027"},
      {"measurement": "peptide microarray binding signal", "setting": "[3]; [12]", "result": "0.00468 ± 0.00012"},
      {"measurement": "peptide microarray binding signal", "setting": "[4]; [11]", "result": "0.0031 ± 0.00028"},
      {"measurement": "peptide microarray binding signal", "setting": "[4]; [12]", "result": 0.00219}
    ]},
    {"binder": "PATGGVKKPHRYR", "note": "[H3 30-42 P A T G G V Kme3 Kac P H R Y R]", "values": [
      {"measurement": "peptide microarray binding signal", "setting": "[1]; peptide modifications: H3K36me3 H3K37ac, binder concentration: 50 nM", "result": "0.00197 ± 6.4e-05"},
      {"measurement": "peptide microarray binding signal", "setting": "[1]; peptide modifications: H3K36me3 H3K37ac, binder concentration: 500 nM", "result": "0.00643 ± 0.0006"},
      {"measurement": "peptide microarray binding signal", "setting": "[2]; peptide modifications: H3K36me3 H3K37ac, binder concentration: 10 nM", "result": "0.00603 ± 7.6e-05"},
      {"measurement": "peptide microarray binding signal", "setting": "[2]; peptide modifications: H3K36me3 H3K37ac, binder concentration: 100 nM", "result": "0.00128 ± 0.00011"},
      {"measurement": "peptide microarray binding signal", "setting": "[3]; [13]", "result": "0.000566 ± 6.2e-05"},
      {"measurement": "peptide microarray binding signal", "setting": "[3]; [14]", "result": "0.00856 ± 0.0042"},
      {"measurement": "peptide microarray binding signal", "setting": "[4]; [13]", "result": "0.0143 ± 0.0012"},
      {"measurement": "peptide microarray binding signal", "setting": "[4]; [14]", "result": "0.00617 ± 0.0014"}
    ]}
  ]
}
